# Source: PubChem
# HP1b chromo inh = HTS for Inhibitors of HP1-beta Chromodomain Interactions with Methylated Histone Tails; Chromobox protein homolog 1 (Homo sapiens), P83916; AlphaScreen HP1-beta / biotin-H3K9me3 peptide binding; Potency, µM (top dose mostly 114 µM), actives largely listed as inhibitors; 390,000 tested, 0.56% active; AID 540317, 2011; also: nearly all actives have a fitted effect of over 70% in size
#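 HP1-beta protein (50 nM final) preincubated 30 min at room temperature with biotinylated H3(1-18)K9me3 peptide (50 nM) in PBS pH 7.4, 0.01% Tween-20, then compound added for 30 min. AlphaScreen streptavidin donor/nickel chelate acceptor beads (10 ug/mL final), 30 min dark, luminescence read.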
# BAZ2B inh = qHTS Assay for Inhibitors of BAZ2B | Potency, µM (doses to about 114 µM), hits mostly inhibitors | 360,000 tested, 4.4% active | Bromodomain adjacent to zinc finger domain protein 2B (Homo sapiens), Q9UIF8 | AID 504333, 2011 | AlphaScreen BAZ2B-H3K14Ac peptide displacement; also: nearly all actives have a fitted effect of over 60% in size
#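 Complex of BAZ2B and biotin-H3K14Ac (50 nM apiece) forms over 30 min at RT, then faces library compounds up to 110 uM for another 30 min; AlphaScreen beads added, 20 min dark incubation, luminescence read.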
# JMJD2A Tudor inh = qHTS Assay for Inhibitors of JMJD2A-Tudor Domain; 390,000 tested, 4.4% active; AlphaScreen JMJD2A-Tudor / H3K4me3 peptide binding; AID 504339, 2011; Lysine-specific demethylase 4A (Homo sapiens), O75164; Potency, µM (titrated, usually from 114 µM), usual class: inhibitors; also: nearly all actives have a fitted effect of over 50% in size
# G9a inh = qHTS Assay for Inhibitors of Histone Lysine Methyltransferase G9a. Histone-lysine N-methyltransferase EHMT2 (Homo sapiens), Q96KQ7. G9a H3K9 monomethylation, AlphaScreen, 2 h. Potency, µM (highest dose often 102 µM), hits mostly inhibitors. 350,000 tested, 8.8% active. AID 504332, 2011; also: nearly all actives have a fitted effect of over 75% in size
#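 Signal arises when biotinylated H3K9 peptide, once monomethylated, bridges streptavidin donor and antibody-captured acceptor beads. Enzyme at 20 nM was preincubated 15 min with test compounds; peptide 500 nM and SAM 20 uM then reacted for 2 h.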
# CtBP-E1A inh = qHTS Assay for Inhibitors of the CtBP/E1A Interaction; CtBP / adenovirus E1A interaction (AlphaScreen); 340,000 tested, 0.49% active; AlphaScreen GST-E1A/His-CtBP binding, 1536-well; hits give low values; activity change, % (concentration not given with the values); in the data active = activity change below about -65%; inconclusive = mostly about -30% to -63%
#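 Steps: dispense buffer (Tris pH 8.0, NaCl 300 mM, TCEP 1 mM, BSA, Tween 20); add 5X protein mix (GST-E1A, His-CtBP, 125 nM each); pin 23 nL compound; 2 h at 37 °C, dark; add 5X beads (50 ug/mL); 1 h; read.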
# Six1-Eya2 inh = qHTS Assay for Inhibitors of the Six1/Eya2 Interaction; Homeobox protein SIX1 (Homo sapiens) + Protein phosphatase EYA2 (Homo sapiens), …; AlphaScreen GST-Six1/His-Eya2 binding, biochemical; hits give low values; activity change, % (no concentration beside the values); 360,000 tested, 0.56% active; AID 651725, 2012; in the data active = activity change below about -65%; inconclusive = mostly about -30% to -63%
#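 GST-Six1 + His-Eya2 (5X stock: 250/500 nM); Tris pH 8.0, 300 mM NaCl, 0.05% BSA, 0.02% Tween 20; GSH donor/Ni acceptor beads; 1 h 37 °C dark; AlphaScreen readout.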
# A number is an active result; n = inactive; u = inconclusive; x = no result given; ! = not active in a repeat; [ ] = dose if it differs, or a comment. Sampled rows, rich in hits. Any-hit rate of the full collection: about 10%. Unless noted, calls follow the shape of the dose curve; as a rule, active = well fitted inhibition curve with a large enough effect; inconclusive = small, poorly fitted or top-dose-only effect; inactive = no such curve, though single readings can be large or run the other way.
SMILES,HP1b chromo inh,BAZ2B inh,JMJD2A Tudor inh,G9a inh,CtBP-E1A inh,Six1-Eya2 inh
Cc1cc(/C=C2/C(=O)NC(=O)N(c3ccccc3)C2=O)c(C)n1-c1ccc(F)cc1,n,x,n,x,n,n
CCN(CC)C(=O)N[C@@H]1C[C@H]2c3cccc4[nH]cc(c34)C[C@@H]2N(C)C1,x,x,x,n[21.5 µM],x,x
COc1ccc(-c2n(-c3ccccn3)c3ccccc3[n+]2-c2ccccn2)cc1,n,n,n,3.2µM,x,n
COc1ccc2cc1Oc1ccc(cc1)C[C@H]1c3cc(c(OC)cc3CCN1C)Oc1c(OC)c(OC)cc3c1[C@@H](C2)N(C)CC3,n,u,u,n[2.33 µM],n,n
Cn1ccnc1,x,x,x,n[12.7 µM],x,x
Cn1cccc1/C=C1\C(=O)NC(=O)N(Cc2ccccc2Cl)C1=O,n,x,u,44.7µM,n,n
N#Cc1ccc(NC(=O)CN2CCN(C(=O)c3cccs3)CC2)cc1Cl,n,n,n,39.8µM,n,n
Cc1cc(OCC(=O)N[C@@H](Cc2ccccc2)C(=O)O)c2c3c(c(=O)oc2c1)CCC3,n,n,n,n[12.7 µM],n,n
CNC(C)C1CC[C@H](N)[C@@H](OC2C(N)C[C@H](N)[C@@H](OC3OC[C@](C)(O)C(NC)[C@H]3O)C2O)O1 (some centres undefined),x,x,x,n[2.33 µM],x,x
N[C@@]1(C(=O)O)CC[C@@H](C(=O)O)C1,n,n,50.1µM,29.9µM!,n,n
O=C(Cn1c(=O)n(CC2CCC(C(=O)NCCc3ccccc3)CC2)c(=O)c2ccccc21)Nc1cccc(F)c1 (centres undefined),n,n,56µM,n,x,x
O=C1OC(c2ccc([N+](=O)[O-])cc2)=N/C1=C/N1CC2CC(C1)c1cccc(=O)n1C2 (centres undefined),n,n,n,79.4µM,n,n
O=C1NC(=O)N(Cc2ccc(F)cc2)C(=O)/C1=C/c1cccs1,n,79µM,n,4µM,n,n
C=CCN1C(=O)C2(C(C(=O)OC)=C(N)Oc3c2c(=O)oc2ccccc32)c2ccccc21 (centres undefined),n,x,n,x,x,x
Cc1o[nH]c(=O)c1CC(N)C(=O)O (centres undefined),x,x,x,21µM!,x,x
CCCCCCC[n+]1ccc(-c2cc[n+](CCCCCCC)cc2)cc1,n,79.4µM,u,4.47µM,n,n
Cc1ccc(-n2c(-c3nn(C)c(C)c3Cl)n[nH]c2=S)cc1,n,n,u,u,n,n
COC(=O)/C=C/C(=O)N[C@@H]1CC[C@@]2(O)[C@H]3Cc4ccc(O)c5c4[C@@]2(CCN3CC2CC2)[C@H]1O5,x,x,x,n,x,x
Oc1ccc2ccccc2c1CN1CC=C(c2ccccc2)CC1,n,n,n,44.7µM,n,n
O=C(Nc1ccc(Cl)c(C(F)(F)F)c1)NC1CC2CCCC(C1)N2Cc1ccccc1 (centres undefined),n,n,n,n,n,n
N#CC1c2ccccc2-n2nncc2CN1S(=O)(=O)c1cc(Cl)cc(Cl)c1 (centres undefined),n,x,89.1µM,x,n,n
CNC(=O)OCCc1n(C)cc[n+]1C,n,n,n,14.1µM,n,n
C[C@@H]1C(=O)O[C@H]2CC34[C@H]5C[C@@H](C(C)(C)C)[C@]36[C@@H](OC(=O)[C@@H]6O)O[C@@]4(C(=O)O5)[C@]21O (some centres undefined),n,n,n,n[12.7 µM],n,n
CN1CCN(c2ccc([N+](=O)[O-])c(NCC3CCCO3)c2)CC1 (centres undefined),n,n,n,28.2µM,n,n
Cc1ccc(N2C(=O)NC(=O)/C(=C\c3cc(C)n(-c4cc(C(=O)O)cc(C(=O)O)c4)c3C)C2=O)cc1,u,u,31.6µM,35.5µM,n,u
SMILES,HP1b chromo inh,BAZ2B inh,JMJD2A Tudor inh,G9a inh,CtBP-E1A inh,Six1-Eya2 inh
O=c1c2ccccc2nc(-c2ccco2)n1-c1ccccc1,n,n,n,u,n,n
N[C@H](CCCCCP(=O)(O)O)C(=O)O,x,x,x,n[12.7 µM],x,x
CN1C2CCC1CC(OC(=O)c1cccc(O)c1)C2 (centres undefined),n,x,n,x,n,n
COc1ccccc1NC(=O)Cn1c(=O)n(-c2cccc(Cl)c2)c(=O)c2sc3ccccc3c21,n,n,n,n,x,x
CC(=O)C1=NOC(CNc2ncc(C(F)(F)F)cc2Cl)C1 (centres undefined),n,n,n,n,n,n
CN(C)c1nc(-c2ccccc2)[n+](C)s1,n,n,n,3.2µM,n,n
Cc1[nH]c2ccc(OC(F)(F)F)cc2c1CCNCc1ccc(Cl)cc1,u,50µM,13µM,u,n,n
Cn1c(O)c(/C=C2\C=c3ccccc3=NC2=O)c(=O)n(C)c1=O,n,n,n,39.8µM,n,n
Oc1c(Br)cc(Br)cc1Br,n,n,n,n[0.501 µM],n,n
C=C[C@@H]1CN2CC[C@H]1C[C@H]2[C@H](O)c1ccnc2ccccc12,x,x,x,n,x,x
CCn1nc(-c2cccs2)nc2c(=O)n(C)c(=O)nc1-2,n,n,n,17.8µM,n,n
CC(=O)O[C@H]1C(=O)[C@@]2(C)C([C@H](OC(=O)c3ccccc3)[C@]3(O)C[C@H](OC(=O)[C@H](O)[C@@H](NC(=O)c4ccccc4)c4ccccc4)C(C)=C1C3(C)C)[C@]1(OC(C)=O)CO[C@@H]1C[C@@H]2OC(=O)[C@H](C)NC(=O)c1ccc(-c2c3ccc(=O)cc-3oc3cc(O)ccc23)c(C(=O)O)c1 (some centres undefined),x,x,x,n[12.7 µM],x,x
CCN(CC)c1ccc(N=Cc2c(O)n(Cc3ccccc3)c(=O)[nH]c2=O)cc1,n,n,n,n,n,-72.2!
NNC(=O)CP(=O)(c1ccccc1)c1ccccc1,n,n,n,n,n,n
CCc1ccc(N2C(=O)NC(=O)/C(=C\c3cc(C)n(-c4cc(C(=O)O)cc(C(=O)O)c4)c3C)C2=O)cc1,n,70.8µM,50.1µM,35.5µM,n,n
N#CCn1c(CCl)nc2ccccc2c1=O,n,n,n,56.2µM,n,n
CCC(CO)NC(=O)[C@@H]1C=C2c3cccc4[nH]cc(c34)C[C@H]2N(C)C1 (some centres undefined),x,x,x,n[12.7 µM],x,x
CCCCC/C=C\C/C=C\C/C=C\C/C=C\CCCCOC(CO)CO,x,x,x,n,x,x
ClC1=C(Cl)C2(Cl)C3C4CC(C5OC45)C3C1(Cl)C2(Cl)Cl (centres undefined),x,x,x,n[12.7 µM],x,x
CN1C(=O)C(=Cc2ccc(SC3CCCCC3)o2)C(=O)N(C)C1=O,u,56.2µM,u,12.6µM,n,n
Cc1cccc(C)c1OCc1n[nH]c(=S)n1N,n,u,18µM,1.8µM,x,n
N[C@@H](Cc1cc(Br)c(O)c(Br)c1)C(=O)O,x,n,x,35.5µM,x,x
Cc1cccc(N2CCN(CCc3ccccc3)CC2)c1C,n,u,n,n[12.7 µM],n,n
COc1ccc(/C=C2/C(=O)N(Cc3ccco3)C(=O)N(C(C)C)C2=O)cc1,n,n,n,u,x,n
